Assay results as given in PubChem BioAssay AID2320 (National Center for Advancing Translational Sciences (NCATS), 2010).
Records with an inconclusive call do not appear. A call without a number means that no potency is given here. Calls of active or inactive are those of the source. The call rests on the fitted dose curve.

Assay: A qHTS for Small Molecule Inhibitors of Shiga Toxin (Confirmatory); further: nearly all actives have a fitted effect of over 75% in size
Potency means the concentration at half of the fitted maximal effect.

Row | Structure (SMILES) | Potency
1 | O=C(NCCN1C(=O)S/C(=C\c2ccc(Cl)cc2)C1=O)c1ccc(F)c(S(=O)(=O)N2CCOCC2)c1 | 6.34 µM (active)
2 | CCOC(=O)N1CCN(S(=O)(=O)c2ccc(C(=O)NNc3nc4c(C)cc(C)cc4s3)cc2)CC1 | 0.04 µM (active)
3 | Cc1ccccc1C(=O)NN1CCOCC1 | inactive
4 | COCCCn1c(SCC(=O)OC2CCCCC2)nnc1-c1cccs1 | inactive
5 | Cc1cc(C)nc(SCC(=O)Nc2cc(C)on2)n1 | inactive
6 | CCCC[C@@H]1C[C@H]1[C@@H](NC(=O)c1ccco1)c1ccc(Cl)cc1 | 8.95 µM (active)
7 | CCOC(=O)c1[nH]c2ccc(OC)cc2c1NC(=O)C(C)N1CCC2(CC1)OCCO2 (configuration not stated) | inactive
8 | COc1cccc(/C=C/C(=O)c2cccc([N+](=O)[O-])c2)c1OC | inactive
9 | O=C(NC1CCCCC1)c1cccc(S(=O)(=O)N2CCCCC2)c1 | inactive
10 | O=C(Nc1nnc(S(=O)(=O)N2CCOCC2)s1)c1cccc(Br)c1 | 20 µM (active)
11 | COc1ccccc1CNc1nc2ccccc2n1CCN1CCCCC1 | inactive
12 | CCOc1cc(S(=O)(=O)N2CCN(Cc3ccccc3)CC2)ccc1Br | inactive
13 | CCC(C)C1C(C#N)=C(N)OC2=C1C(=O)CC(C)(C)C2 (configuration not stated) | inactive
14 | COC(=O)c1ccc(-c2ncc(-c3cccc4ccccc34)o2)cc1 | 7.11 µM (active)
15 | CCOC(=O)N1CCN(C(=O)CCC(=O)c2ccc(OCC)cc2)CC1 | inactive
16 | O=C(Nc1ccc2oc(-c3ccccc3)nc2c1)c1ccc2c(c1)OCCO2 | 14.2 µM (active)
17 | Cc1cc(C)nc(Sc2ccc3nnnn3n2)n1 | 28.3 µM (active)
18 | O=C(O)C1CCCCC1C(=O)Nc1ccc(-c2ccccc2)cc1 (configuration not stated) | 10 µM (active)
19 | CCCn1nnc(NC(=O)COc2ccc(C3CCCCC3)cc2)n1 | 0.0252 µM (active)

Row | Structure (SMILES) | Potency
20 | C=C1C(O)C2OC3(CCC(/C=C/C(C)C4CC(C)=CC5(OC(CC(C)(O)C(=O)O)CCC5O)O4)O3)CCC2OC1C(O)CC(C)C1OC2(CCCCO2)CCC1C (configuration not stated) | 20 µM (active)
21 | CCN(C1CCCCC1)S(=O)(=O)c1ccc(S(=O)(=O)NCc2ccncc2)cc1 | inactive
22 | COc1ccc(C(=O)CSc2nnc(C(CO)NC(=O)c3ccc(OC)cc3)n2C)cc1 (configuration not stated) | inactive
23 | CCN(CCn1cccn1)Cc1nc(-c2ccccc2)no1 | inactive
24 | COc1cc(O)c2c(c1)oc(=O)c1c3cc(O)c(O)cc3oc21 | 7.98 µM (active)
25 | Cc1ccc(CSc2nnc(CCCCCNC(=O)OC(C)(C)C)o2)cc1 | inactive
26 | O=C(c1cc2c(s1)-c1ccccc1OC2)N1CCN(c2ccccc2)CC1 | inactive
27 | COc1ccc(C/C(O)=C(\C#N)c2nc3ccccc3s2)cc1 | inactive
28 | COc1cccc(C(C(=O)NC2CCCC2)N(C(=O)c2ccco2)C2CC2)c1OC (configuration not stated) | 8.95 µM (active)
29 | O=C(NCCCO)/C(=C\c1ccco1)NC(=O)c1ccco1 | inactive
30 | Cc1sc(NC(=O)CCCC(=O)O)c(C(N)=O)c1-c1ccccc1 | 11.3 µM (active)
31 | COc1ccc2nc3cc(Cl)ccc3c(NCCCN3CCN(CCCNc4c5ccc(Cl)cc5nc5ccc(OC)cc45)CC3)c2c1 | inactive
32 | COc1ccc(/C=C/c2nnc(NC(=O)CSc3ccc(Cl)cc3)s2)cc1 | 11.3 µM (active)
33 | Cc1nnc(N2C(=O)C(=O)/C(=C(/O)c3ccc4c(c3)OCCO4)C2c2ccc([N+](=O)[O-])cc2)s1 (configuration not stated) | inactive
34 | CCCCC1(C)Nc2ccccc2-c2nc3ccccc3n21 (configuration not stated) | 12.6 µM (active)
35 | CCCn1c(C)cc(/C=C(\C#N)C(=O)OCC(=O)Nc2ccc(OC)c(Cl)c2)c1C | 8.95 µM (active)
36 | COc1ccccc1CN(Cc1cccnc1)S(=O)(=O)c1ccc(-n2cnnn2)c(OC)c1 | inactive
37 | CC(=O)c1ccc(N2CCN(C(=O)c3ccc4nc[nH]c4c3)CC2)cc1 | inactive
